Screening results: PubChem BioAssay, National Center for Advancing Translational Sciences (NCATS)
Compounds with a hit are over-represented: about 9.8% of the library has one in this group of screens.
CBFb-RUNX1 inh: blocks binding between human CBF-beta and RUNX1; Q01196+Q13951; AlphaScreen CBFb-His/RUNX1-biotin binding, biochemical; Potency, µM (titrated, usually from 59.8 µM), for inactives: at the top dose activity, negative = inhibition, actives largely listed as inhibitors; 230,000 tested, under 10 active; AID 1477; active = well fitted curve in the direction sought with a large enough effect; inconclusive = small, poorly fitted or top-dose-only effect, or another doubt; inactive = no such curve, though single readings can be large; an effect the other way counts as inactive or inconclusive; note: % of control where 0% means no effect
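His-tagged CBF-beta and biotinylated RUNX1 (30 nM each) were premixed 20 min at room temperature, exposed to compound for 15 min, then given nickel-chelate and streptavidin AlphaScreen beads (50 ng each). After 90 min, AlphaScreen signal was read.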
JMJD2E inh: inhibitors of human JMJD2E histone demethylase | 1.6% of 230,000 active | JMJD2E catalytic domain, FDH-coupled NADH fluorescence (FDH is formaldehyde dehydrogenase) | AID 2147 | Potency, µM (doses to about 57.1 µM), for the others: at the highest dose activity change, negative = inhibition, usual class: inhibitors | B2RXH2;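 note: potency is the fitted concentration of half-maximal effect; 0% = wells with enzyme and -100% = buffer wells without enzyme; nearly all actives have a fitted effect of over 50% in size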
HTT cytoprotect: Huntington cell model cytoprotection by ATP luminescence; Potency, µM (top dose mostly 56.4 µM), inactives show cytoprotection (ATP increase), most hits filed as activators; 0.14% of 230,000 active; AID 1471; PC12 HTT-Q103 induced, cytoprotection, ATP luminescence, 40 h; active = well fitted curve in the direction sought with a large enough effect; inconclusive = small, poorly fitted or top-dose-only effect, or another doubt; inactive = no such curve, though single readings can be large; an effect the other way counts as inactive or inconclusive; note: potency is the fitted concentration of half-maximal effect; % of control where 0% means no effect; nearly all actives have a fitted effect of over 45% in size
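Rat PC12, Q103 Htt exon1-GFP fusion, ecdysone promoter; tebufenozide inducer 100 nM final; compound titration; qHTS, 1500 cells/well; ATPlite luminescent read.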
HPGD inh: HPGD (human) dehydrogenase inhibition | AID 894 | P15428 | 4.3% of 150,000 active | purified HPGD, NADH fluorescence kinetic, PGE2 substrate | Potency, µM, for the others: at the top dose activity change, negative = inhibition, usual class: inhibitors; note: potency is the fitted concentration of half-maximal effect; % is set by controls: 0 for no effect and ±100 for the full control effect
Target sequence (P15428 whole entry, looked up): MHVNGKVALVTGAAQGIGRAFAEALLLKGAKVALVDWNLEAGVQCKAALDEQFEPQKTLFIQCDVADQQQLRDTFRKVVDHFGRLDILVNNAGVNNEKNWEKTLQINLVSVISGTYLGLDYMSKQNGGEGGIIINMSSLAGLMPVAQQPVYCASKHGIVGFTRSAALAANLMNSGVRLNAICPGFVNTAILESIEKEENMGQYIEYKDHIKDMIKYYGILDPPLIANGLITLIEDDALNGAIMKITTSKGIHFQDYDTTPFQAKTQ
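NADH formation kinetics: reaction with 30 uM PGE2 and 1 mM NAD+ (final), 20 nM enzyme, Tris-HCl pH 8 with Tween 20, after 15 min compound preincubation at room temperature. Fluorescence change, last versus first of five reads.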
ALDH1A1 block: inhibitors of human aldehyde dehydrogenase 1A1 | P00352 | Purified ALDH1A1, NADH fluorescence, propionaldehyde substrate | Potency, µM (series often up to 75.3 µM), inactives show at the top dose activity, negative = inhibition, actives largely listed as inhibitors | 7.3% of 220,000 active;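 note: potency is the fitted concentration of half-maximal effect; plate controls were no enzyme wells and a reference inhibitor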
HTT aggregate: reduces HttQ103-GFP aggregates in PC12 cells. AID 1688. Potency, µM (series often up to 46.1 µM), inactives show at the top dose activity change, negative = inhibition, actives largely listed as inhibitors. PC12 HttQ103-GFP aggregates, Acumen cytometry, 40 h. 1.1% of 220,000 active; active = well fitted curve in the direction sought with a large enough effect; inconclusive = small, poorly fitted or top-dose-only effect, or another doubt; inactive = no such curve, though single readings can be large; an effect the other way counts as inactive or inconclusive; note: potency is the fitted concentration of half-maximal effect; % is set by controls: 0 for no effect and ±100 for the full control effect; nearly all actives have a fitted effect of over 60% in size
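PC12 cells stably carrying ecdysone-inducible HTT exon 1 Q103–GFP were induced with tebufenozide (100 nM final) and treated with library compounds in titration. GFP aggregates in lysates were counted by laser scanning cytometry.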
Starred values were filed as active, the others as inactive; ? = inconclusive; / = no result shown; [ ] = remark or other dose. Unless noted, calls come from the whole dose curve; as a rule, active = well fitted inhibition curve with a large enough effect (not every such curve was filed as active); inconclusive = small, poorly fitted or top-dose-only effect, or another doubt; inactive = no such curve, though single readings can be large or run the other way.

SMILES	CBFb-RUNX1 inh	JMJD2E inh	HTT cytoprotect	HPGD inh	ALDH1A1 block	HTT aggregate
CC(C)CC(=O)NC(=S)Nc1ccc(N2CCOCC2)c(Cl)c1	-7%	-15%	-16%	/	-12%	?
COc1ccc(-n2c(=S)[nH]c3ccccc32)cc1	-2%	-21%	-17%	22µM*	32µM*	-8%[9.22 µM]
COC(C(=O)Nc1ccc(Br)cc1F)c1ccccc1 (centres undefined)	4%	-11%	-12%[10 µM]	/	10µM*	22%
C(=N\C(/N=C/c1ccco1)c1ccco1)/c1ccco1	-18%	?	1%	?	?	18%
CCCC1N2CC3([N+](=O)[O-])CN1CC([N+](=O)[O-])(C2)C3(C)C (centres undefined)	-1%	-5%	19%[10 µM]	-6%	?	11%
CC(=O)Nc1ccc(S(=O)(=O)NC2=C(N3CCN(c4ccc(F)cc4)CC3)C(=O)c3ccccc3C2=O)cc1	?	?	-87%	-23%	7.1µM*	?
CC(=O)NCCNc1ncnc2ccc(-c3ccccc3C)cc12	/	/	-48%	/	?	/
Cc1cccc(Oc2ncnc3onc(C)c23)c1C	7%	5%	1%	4%	9%	-13%
COc1ccc(NC(=O)N2CCN(S(C)(=O)=O)CC2)c(OC)c1	-2%	15%	15%	/	7%	2%[9.22 µM]
O=C(C[N+]1(CC#Cc2ccccc2)CCCCC1)c1ccccc1	-8%	7%	-31%	/	8.9µM*	?
CCOC(=O)CCCCC(=O)c1[nH]c(=O)[nH]c1CSc1nc(C)cc(C)n1	-13%	-3%	-1%[10 µM]	-6%	-2%	-5%
CCn1c(SCC(=O)c2ccc(Br)cc2)nnc1C(C)NC(=O)Cc1ccc(OC)cc1 (centres undefined)	-1%	5%	4%	-10%	8%	4%[9.22 µM]
CC12C=C(/C=C/c3ccccc3)C(C)(C1)C(c1ccccc1)CC2=O (centres undefined)	-1%[13.1 µM]	/	6%[10 µM]	/	-8%[13.5 µM]	/
CC(/C=N/NC(=O)Cn1cnc2c1c(=O)n(C)c(=O)n2C)=C\c1ccco1	-3%	-23%	-2%[10 µM]	/	22µM*	-1%[9.22 µM]
CC1(C)CC(N2CCCC2)=CC(=[N+]2CCCCCC2)C1	-13%	-10%	-65%	/	?	2µM*
CC1=C(C(=O)OC(C)C)C2(O)C(=O)c3ccccc3C2(O)N1 (centres undefined)	-13%	?	14%[10 µM]	-11%	13µM*	-2%
CC(C)N=c1scc(-c2ccco2)n1/N=C/c1ccc(O)c(O)c1	?	?	-88%	32µM*	-4%	?
Cc1ccc(S(=O)(=O)CC2CSc3nc4ccccc4n32)cc1 (centres undefined)	1%	-2%	4µM*	-9%	-8%	7.1µM*
O=C(O)c1ccc(C(=O)c2ccc3c(c2)C(=O)N(CC2CCCO2)C3=O)cc1 (centres undefined)	5%	-18%	-15%[10 µM]	/	?	-5%[9.22 µM]
CC(=O)Nc1ccc(NC(=O)C/C(C)=N/NC(N)=S)cc1	-5%	?	1%	/	22µM*	21%
O=C(NCCNC1CCC(c2ccccc2)CC1)c1cccs1 (centres undefined)	0%	-23%	14%[10 µM]	/	-11%	5%[9.22 µM]
COc1cc(C(C[N+](=O)[O-])c2c(-c3ccccc3)cc3ccccn23)cc(OC)c1OC (centres undefined)	?	1%	5%	?	3.5µM*	?
N=C(N)SCc1nc(-c2ccc(Cl)cc2)no1	/	/	-4%[10 µM]	-9%	-13%[13.5 µM]	/
